Measured values as given in a collection of fitness landscapes (doi:10.1016/j.celrep.2020.107928).
In all, about 81,000 sequences were measured (“one-hybrid fitness for binding parS DNA”: median about -0.17, highest 2% from about 0.51 on). This is one part of a sample in which the highest values are shown more often than they occur.

B1: Caulobacter ParB omega fusion; a variant is named by its letters at X, in order, B8GW30 (parent)
chain: MESVVVGEPGMSEGRRGLGRGLSALLGEVDAAPAQAPGEQLGGSREAPIEILQRNPDQPRRTFREEDLEDLSNSIREKGVLQPILVRPSPDTAGEYQIVAGERAWRAAQRAGLKTVPIMVRELDDLAVLEIGIIENVQRADLNVLEEALSYKVLMEKFERTQENIAQTIGKSXSHVANXMRLLXLPDEVQSYLVSGELTAXHARAIAAAADPVALAKQIIEGGLSVRETEALARKAPNLSAGKSKGGRPPRVKDTDTQALESDLSSVLGLDVSIDHRGSTGTLTITYATLEQLDDLCNRLTRGI

Variants of: B1
Assay: one-hybrid fitness for binding parS DNA (scaled: cognate 1, non-cognate 0); higher = stronger binding
Settings: with parS DNA site
Procedure, shortened: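 Bacterial one-hybrid selection in E. coli USO rpoZ- hisB- pyrF- with a HIS3 reporter carrying the site 19 bp from the promoter, screening Caulobacter ParB libraries with four specificity codons randomised (NNS). Cells grew 48 hours at 37°C on M9-minus-histidine plus 0.1 mM IPTG and 5 mM 3-AT. Plasmids before and after selection were Illumina-sequenced, three replicate libraries pooled, and variants under 10 reads dropped. Fitness is the log change in variant-to-wild-type read ratio, rescaled to cognate 1, non-cognate 0.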

Row | Variant | one-hybrid fitness for binding parS DNA
1 | VQAC | ≤ 0.2
2 | NLYH | ≤ 0.2
3 | RYIT | 0.628
4 | RYIF | ≤ 0.2
5 | RYPT | 0.403
6 | VSVG | ≤ 0.2
7 | ATKL | ≤ 0.2
8 | LWCV | ≤ 0.2
9 | TMIC | ≤ 0.2
10 | RQNA | 0.613
11 | RQDA | 0.546
12 | GTRS | ≤ 0.2
13 | WREM | ≤ 0.2
14 | KDAT | ≤ 0.2
15 | KNTT | ≤ 0.2
16 | RWKC | 0.896
17 | RWVM | 0.27
18 | RWVD | ≤ 0.2
19 | RWVC | 0.544
20 | RWKF | 0.288
21 | RWKK | ≤ 0.2
22 | LFFG | ≤ 0.2
23 | RIAC | 0.973
24 | RIFC | 0.96
25 | RIFH | 0.213

Row | Variant | one-hybrid fitness for binding parS DNA
26 | RIFN | 0.438
27 | RIAF | 0.213
28 | RIAK | ≤ 0.2
29 | HAMK | ≤ 0.2
30 | NSMR | ≤ 0.2
31 | HTHL | ≤ 0.2
32 | RWMC | 0.628
33 | RWMP | ≤ 0.2
34 | RWMH | ≤ 0.2
35 | RWMS | 0.788
36 | RWMQ | ≤ 0.2
37 | RWMG | 0.671
38 | RWMT | 0.556
39 | RWMM | ≤ 0.2
40 | RWMN | 0.211
41 | RWMR | ≤ 0.2
42 | RWMK | ≤ 0.2
43 | RWMD | ≤ 0.2
44 | FGNS | ≤ 0.2
45 | ACYG | ≤ 0.2
46 | CHPN | ≤ 0.2
47 | SMHF | ≤ 0.2
48 | RWKG | 0.901
49 | RWKD | ≤ 0.2
50 | RWKN | 0.421

Row | Variant | one-hybrid fitness for binding parS DNA
51 | RWVG | 0.584
52 | RWVK | ≤ 0.2
53 | RWVR | ≤ 0.2
54 | DTHI | ≤ 0.2
55 | EYGF | ≤ 0.2
56 | AERY | ≤ 0.2
57 | KENP | ≤ 0.2
58 | FRDG | ≤ 0.2
59 | HAQD | ≤ 0.2
60 | RGTT | 0.624
61 | RGTN | 0.25
62 | RGTR | ≤ 0.2
63 | RGTS | 0.863
64 | RGTC | 0.695
65 | RGTF | ≤ 0.2
66 | RGTK | ≤ 0.2
67 | RGTG | 0.78
68 | RGTD | ≤ 0.2
69 | RGTM | ≤ 0.2
70 | RGTH | ≤ 0.2
71 | RGTP | ≤ 0.2
72 | TYYF | ≤ 0.2
73 | PKPC | ≤ 0.2
74 | QSEI | ≤ 0.2
75 | CPAM | ≤ 0.2

Row | Variant | one-hybrid fitness for binding parS DNA
76 | QILY | ≤ 0.2
77 | QADE | ≤ 0.2
78 | CSLA | ≤ 0.2
79 | RAVC | 0.851
80 | RAVP | ≤ 0.2
81 | RAKR | ≤ 0.2
82 | RAKM | 0.448
83 | RAVN | 0.388
84 | RAKC | 0.91
85 | CAPG | ≤ 0.2
86 | TVAL | ≤ 0.2
87 | SDKW | ≤ 0.2
88 | FVSL | ≤ 0.2
89 | KQRR | ≤ 0.2
90 | IVGT | ≤ 0.2
91 | LIKM | ≤ 0.2
92 | INCG | ≤ 0.2
93 | RTVQ | ≤ 0.2
94 | RTVT | 0.879
95 | RTKQ | ≤ 0.2
96 | RTKP | ≤ 0.2
97 | RTVK | ≤ 0.2
98 | RTKT | 0.74
99 | SPTS | ≤ 0.2
100 | AAYI | ≤ 0.2

Row | Variant | one-hybrid fitness for binding parS DNA
101 | AFVR | ≤ 0.2
102 | SQAR | ≤ 0.2
103 | QSAW | ≤ 0.2
104 | RFVC | 0.753
105 | NFVC | ≤ 0.2
106 | DFKC | ≤ 0.2
107 | NFKC | ≤ 0.2
108 | DFVC | ≤ 0.2
109 | RFKC | 0.991
110 | ARWW | 0.23
111 | ICDS | ≤ 0.2
112 | HSSC | ≤ 0.2
113 | IVSG | 0.263
114 | STPM | ≤ 0.2
115 | SILY | ≤ 0.2
116 | RTFT | 0.911
117 | RTAR | ≤ 0.2
118 | RTAT | 0.918
119 | RTFM | 0.334
120 | RTAQ | ≤ 0.2
121 | RTFQ | 0.26
122 | EICA | ≤ 0.2
123 | RNHW | ≤ 0.2
124 | GQRT | ≤ 0.2
125 | LGMH | ≤ 0.2

Row | Variant | one-hybrid fitness for binding parS DNA
126 | QVAS | ≤ 0.2
127 | RNAA | 0.456
128 | RMAA | 0.59
129 | RGFA | 0.215
130 | REAA | ≤ 0.2
131 | RMFA | 0.61
132 | NNVS | ≤ 0.2
133 | HPRW | ≤ 0.2
134 | RKGE | ≤ 0.2
135 | RIHS | 0.97
136 | RIHD | ≤ 0.2
137 | RIWP | 0.223
138 | RILS | 1.04
139 | RIRS | 0.874
140 | RIRP | ≤ 0.2
141 | RIWS | 1.05
142 | RIHN | 0.463
143 | RILP | ≤ 0.2
144 | RILH | ≤ 0.2
145 | RIRD | ≤ 0.2
146 | RIWD | ≤ 0.2
147 | YILC | ≤ 0.2
148 | NTNE | ≤ 0.2
149 | HGYW | ≤ 0.2
150 | PCLT | ≤ 0.2

Row | Variant | one-hybrid fitness for binding parS DNA
151 | RIYS | 1.07
152 | RIYH | ≤ 0.2
153 | RIYN | 0.476
154 | VRVS | ≤ 0.2
155 | VYCV | ≤ 0.2
156 | VANG | ≤ 0.2
157 | RVVP | ≤ 0.2
158 | RVVT | 0.795
159 | RVKT | 0.761
160 | RVKD | ≤ 0.2
161 | RVKN | 0.46
162 | RVVH | ≤ 0.2
163 | SDSY | ≤ 0.2
164 | RRMV | ≤ 0.2
165 | REHG | 0.236
166 | RCHG | 0.994
167 | RLHQ | ≤ 0.2
168 | RIHG | 1.02
169 | RLHG | 1.01
170 | RIHY | 0.461
171 | RSHQ | ≤ 0.2
172 | RPHG | ≤ 0.2
173 | RDHG | ≤ 0.2
174 | RLHM | 0.321
175 | RSHG | 1

Row | Variant | one-hybrid fitness for binding parS DNA
176 | RIHF | ≤ 0.2
177 | CRRT | ≤ 0.2
178 | TFGN | ≤ 0.2
179 | FDPG | ≤ 0.2
180 | QNIS | ≤ 0.2
181 | FWAR | ≤ 0.2
182 | TTPY | ≤ 0.2
183 | NYDR | ≤ 0.2
184 | DKHC | ≤ 0.2
185 | YHHS | ≤ 0.2
186 | RHSF | ≤ 0.2
187 | RHSY | 0.41
188 | RHGF | ≤ 0.2
189 | RHCD | ≤ 0.2
190 | RHST | 0.854
191 | RHCN | 0.381
192 | RHQK | ≤ 0.2
193 | RHQT | 0.853
194 | RHGM | 0.232
195 | RHGT | 0.832
196 | RHCT | 0.766
197 | RHQF | ≤ 0.2
